Source: PubChem BioAssay (Tox21)
Inconclusive results are not listed. Entries that show only a call come without a potency. Activity calls are given as the source filed them. Calls follow the shape of the dose curve; as a rule, active = well fitted curve in the direction sought with a large enough effect in the repeat runs; inconclusive = weak or mixed curves; inactive = no such curve, though single readings can be large; an effect the other way counts as inactive or inconclusive.

Assay: qHTS RealTime-Glo MT Cell Viability Assay in HepG2 cells - 8 hour (AID 1224873); also: nearly all actives have a fitted effect of over 55% in size
Conditions: RealTime-Glo luminescence; series mostly up to 76.8 µM
How it was run: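 HepG2 cells mixed with RealTime-Glo MT reagents (NanoLuc plus cell-permeant prosubstrate) were seeded at 600 cells/well, incubated 5 h at 37 C/5% CO2, then pinned with compounds in DMSO; nonlytic luminescence tracked viability during 40 h treatment.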

| Compound | outcome |
| --- | --- |
| O=C1CN(/N=C/c2ccc([N+](=O)[O-])o2)C(=O)N1 | inactive |
| CCCC(CCC)C(=O)O | inactive |
| CCCCC1C(=O)N(c2ccccc2)N(c2ccccc2)C1=O | inactive |
| OC(Cn1cncn1)(Cn1cncn1)c1ccc(F)cc1F | inactive |
| CCCNC(=O)NS(=O)(=O)c1ccc(Cl)cc1 | inactive |
| O=C(O)CS | inactive |
| O=NO | inactive |
| CC(O)C(=O)O (stereo unspecified) | inactive |
| Cn1cc[nH]c1=S | inactive |
| CCCCOC(=O)CC(CC(=O)OCCCC)(OC(C)=O)C(=O)OCCCC | inactive |
| CC(=O)OCC(COC(C)=O)OC(C)=O | inactive |
| O=C(O)c1cccc([N+](=O)[O-])c1 | inactive |
| Cc1noc(NS(=O)(=O)c2ccc(N)cc2)c1C | inactive |
| Nc1ccc(C(=O)O)cc1 | inactive |
| O=C(O)CCCCC(=O)O | inactive |
| CC1(C)[C@@H]2CC[C@@]1(C)C(=O)C2 | inactive |
| CCOc1ccc(NC(=O)CC(C)O)cc1 (stereo unspecified) | inactive |
| O=C1NC(=O)c2ccccc21 | inactive |
| C/C=C/c1ccc(OC)cc1 | inactive |

| Compound | outcome |
| --- | --- |
| Cc1ccc(O)cc1 | inactive |
| c1ccc2[nH]ccc2c1 | inactive |
| O=C(O)c1cc(N=Nc2ccc(S(=O)(=O)Nc3ccccn3)cc2)ccc1O | inactive |
| CC(C)[C@@H]1CC[C@@H](C)C[C@H]1O | inactive |
| CCCC(O)C(CC)CO (stereo unspecified) | inactive |
| Cn1c(=O)c2[nH]cnc2n(C)c1=O | inactive |
| CCCN(CCC)S(=O)(=O)c1ccc(C(=O)O)cc1 | inactive |
| Nc1ccc(O)c(C(=O)O)c1 | inactive |
| O=C(c1ccccc1)c1ccccc1 | inactive |
| O=C(C1CCCCC1)N1CC(=O)N2CCc3ccccc3C2C1 (stereo unspecified) | inactive |
| NC(=O)c1cnccn1 | inactive |
| CC(=O)Nc1nnc(S(N)(=O)=O)s1 | inactive |
| O=C(O)/C=C\C(=O)O | inactive |
| Cc1cc(=O)n(-c2ccccc2)n1C | inactive |
| O=C(c1ccccc1)C(O)c1ccccc1 (stereo unspecified) | inactive |
| NC(=O)c1ccccc1O | inactive |
| NS(=O)(=O)c1cc(C(=O)O)c(NCc2ccco2)cc1Cl | inactive |
| CCC1(c2ccccc2)C(=O)NCNC1=O | inactive |

Assay: A CellTox Green Cytotoxicity Assay to monitor cytotoxicity in HEK293 cells - 24 hour (AID 1224875); also: nearly all actives have a fitted effect of over 45% in size
Conditions: CellTox Green fluorescence; series mostly up to 76.8 µM
How it was run: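 Cells (HEK293, 600/well) and dye reagent are dispensed together. After 5 h at 37 C, 23 nL compound is pinned in. Plates stay at 37 C for 40 h with fluorescence read at 0h, 8h, 16h, 24h, 32h and 40h.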

| Compound | Potency |
| --- | --- |
| O=C1CN(/N=C/c2ccc([N+](=O)[O-])o2)C(=O)N1 | inactive |
| CC(O)C(=O)O (stereo unspecified) | inactive |
| Cn1cc[nH]c1=S | inactive |
| CCCCOC(=O)CC(CC(=O)OCCCC)(OC(C)=O)C(=O)OCCCC | inactive |
| CC(=O)OCC(COC(C)=O)OC(C)=O | inactive |
| Cc1noc(NS(=O)(=O)c2ccc(N)cc2)c1C | inactive |
| Nc1ccc(C(=O)O)cc1 | inactive |
| CCOc1ccc(NC(=O)CC(C)O)cc1 (stereo unspecified) | inactive |
| Cc1ccc(O)cc1 | inactive |
| CCCC(O)C(CC)CO (stereo unspecified) | inactive |
| CCCN(CCC)S(=O)(=O)c1ccc(C(=O)O)cc1 | inactive |
| O=C(C1CCCCC1)N1CC(=O)N2CCc3ccccc3C2C1 (stereo unspecified) | inactive |
| O=C(c1ccccc1)C(O)c1ccccc1 (stereo unspecified) | inactive |
| CCC1(c2ccccc2)C(=O)NCNC1=O | inactive |
